Efflux pump inh: inhibitors of Candida efflux pumps in yeast, primary screen, S. cerevisiae, Nile Red, multiplex. S. cerevisiae Candida pump triplex. inhibition, % at 10 µM. 330,000 tested, 0.44% active;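 active = plate passing quality check with inhibition over a set limit, or well fluorescence over plate mean plus 4 SD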;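 note: Nile Red retained in pooled yeast measured as flow cytometry median fluorescence; 0% = buffer negative control and 100% = Enniatin B positive control; higher means more Nile Red kept so more efflux inhibition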
V-ATPase pHluor: regulators of yeast V-ATPase proton pumping, primary screen, pHLuorin cytosolic pH fluorescence | S. cerevisiae | response, % at 10 µM | 350,000 tested, 0.37% active; in the data active = response mostly above about 7.3%, no sharp cut-off; inactive = mostly below about 5.4%; note: actives read high
AI-2 QS mod: Vibrio harveyi AI-2 quorum sensing modulators, primary screen, JMH597 strain, luminescence/OD600 ratio; activity change, % at 7.5 µM; 300,000 tested, 0.4% active; Vibrio harveyi JMH597 AI-2 luminescence/OD600 ratio, 9 h; hits give low values; strain lacks LuxN and CqsS sensors; 0 = neutral-control median; in the data active = activity change below about -75%, passing the limit was not always enough;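 note: luminescence divided by OD600 gain over 9 h not by final OD600 alone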
ATG4B inhibitor: ATG4B protease inhibitors, primary screen, biochemical, fluorescence, uHTS; ATG4B cleavage of LC3-PLA2, NBD-HPC fluorescence, 1 h; inhibition, % at 8.33 µM; 340,000 tested, 0.51% active; AID 504462, 2011; Cysteine protease ATG4B (Homo sapiens), Q9Y4P1; in the data active = inhibition above about 40%
Target sequence (Q9Y4P1 whole entry, looked up): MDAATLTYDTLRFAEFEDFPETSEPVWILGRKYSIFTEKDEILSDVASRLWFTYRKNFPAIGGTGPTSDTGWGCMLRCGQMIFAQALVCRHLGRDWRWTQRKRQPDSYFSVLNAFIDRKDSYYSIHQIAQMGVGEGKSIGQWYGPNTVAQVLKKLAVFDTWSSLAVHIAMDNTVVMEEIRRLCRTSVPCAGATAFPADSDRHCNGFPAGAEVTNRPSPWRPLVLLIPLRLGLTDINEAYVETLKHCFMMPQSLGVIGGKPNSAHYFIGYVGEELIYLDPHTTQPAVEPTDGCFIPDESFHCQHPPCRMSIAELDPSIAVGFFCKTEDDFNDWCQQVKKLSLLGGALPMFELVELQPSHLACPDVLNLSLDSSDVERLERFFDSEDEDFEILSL
SUMO Mot1 rescue: yeast Mot1-301 growth rescue at high temperature, primary screen, SUMOylation pathway inhibitor project, S. cerevisiae, ATP luminescence, 38.5C; S. cerevisiae Mot1-301 growth rescue; percent above DMSO median, 100 means doubled; growth rescue, % at 18.8 µM; 320,000 tested, 1% active; AID 2716, 2010;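 active = every valid replicate shows activation above 250% relative to neutral control wells; inactive = the rest, any valid replicate at or below 250%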;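 note: OY570 slx delta 5 strain wells were the positive control but not used for scaling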
VATPase regulator: yeast V-ATPase proton pumping modulators, confirmation, S. cerevisiae, pH-sensitive GFP, second cherry-pick | response, % at 10 µM | S. cerevisiae pHLuorin cytosolic pH, V-ATPase proton transport | 980 tested, 2% active | shares compounds with V-ATPase pHluor | AID 602197, 2012; in the data active = response above about 24%;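 note: plate controls were vehicle wells for no effect and positive control wells for full effect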
Numbers without * were called inactive. Sampled rows, rich in hits. Any-hit rate of the full collection: about 2.5%.

What do the screens show for `O=C(O)CN(c1cccc(C(F)(F)F)c1)S(=O)(=O)c1ccccc1`?
Efflux pump inh: 0; V-ATPase pHluor: 8.6*; AI-2 QS mod: -7; ATG4B inhibitor: -7; SUMO Mot1 rescue: 9; VATPase regulator: -3

Results for O=S(=O)(c1ccc(N2CCN(CCO)CC2)nc1)N1CCCCC1 ?
Efflux pump inh: 0; V-ATPase pHluor: 2; AI-2 QS mod: 24; ATG4B inhibitor: -3; SUMO Mot1 rescue: 9

What do the screens show for `CCOC(=O)CSc1nnc(-c2ccccc2)o1`?
Efflux pump inh: 0; V-ATPase pHluor: 2; AI-2 QS mod: 24; ATG4B inhibitor: 6; SUMO Mot1 rescue: 10; VATPase regulator: -3

How did N#CCCN(Cc1cccnc1)S(=O)(=O)c1ccc(S(=O)(=O)NC2CCCCC2)cc1 do in these assays?
Efflux pump inh: 0; V-ATPase pHluor: 8.6*; AI-2 QS mod: 23; ATG4B inhibitor: 0; SUMO Mot1 rescue: 336; VATPase regulator: -3

What do the screens show for `COc1ccc(NC(=O)Cn2nnc(-c3ccccc3N)n2)cc1OC`?
Efflux pump inh: 0; V-ATPase pHluor: 2; AI-2 QS mod: 9; ATG4B inhibitor: 3; SUMO Mot1 rescue: -3

Results for Cc1cc2c(c(SCC(=O)NCCc3ccccc3)n1)C(=O)OC2 ?
Efflux pump inh: 0; V-ATPase pHluor: 0; AI-2 QS mod: 12; ATG4B inhibitor: -10; SUMO Mot1 rescue: 5

What do the screens show for `OCCCn1c(-c2ccccc2)csc1=Nc1ccccc1`?
Efflux pump inh: 0; V-ATPase pHluor: 8.0*; AI-2 QS mod: 6; ATG4B inhibitor: 12; SUMO Mot1 rescue: 3; VATPase regulator: 2

Results for COc1ccc(Nc2sc(C(=O)c3ccc(Cl)cc3)c(N)c2C(=O)Nc2ccccc2OC)cc1 ?
Efflux pump inh: 0; V-ATPase pHluor: 3; AI-2 QS mod: 32; ATG4B inhibitor: 6; SUMO Mot1 rescue: -3

Results for CC(C)[C@H](NC(=O)[C@H]1N2C(=O)c3ccccc3C2SC1(C)C)C(=O)NCc1ccco1 (some centres not stated) ?
Efflux pump inh: 0; V-ATPase pHluor: -2; AI-2 QS mod: 7; ATG4B inhibitor: -6; SUMO Mot1 rescue: 2

How did CC(=O)c1cccc(S(=O)(=O)N2CCN(c3ccccc3F)CC2)c1 do in these assays?
Efflux pump inh: 0; V-ATPase pHluor: 12*; AI-2 QS mod: 1; ATG4B inhibitor: 10; SUMO Mot1 rescue: 4; VATPase regulator: -1

What do the screens show for `O=C(Cn1c(=O)cnc2ccccc21)N1CCN(S(=O)(=O)c2cccc([N+](=O)[O-])c2)CC1`?
Efflux pump inh: 0; V-ATPase pHluor: 3; AI-2 QS mod: 25; ATG4B inhibitor: -4; SUMO Mot1 rescue: -18

What do the screens show for `CCn1c(=N)n(CC(O)c2ccccc2)c2ccccc21` (configuration not stated)?
Efflux pump inh: 0; V-ATPase pHluor: 28*; AI-2 QS mod: 3; ATG4B inhibitor: -17; SUMO Mot1 rescue: -6; VATPase regulator: 1

Results for O=C(O)c1cccc2c1/C(=N/Nc1ccc([N+](=O)[O-])cc1[N+](=O)[O-])c1ccccc1-2 ?
Efflux pump inh: 0; V-ATPase pHluor: 2; AI-2 QS mod: 3; ATG4B inhibitor: 8; SUMO Mot1 rescue: -5

What do the screens show for `Cc1ccc(NC2c3ncccc3C(=O)N2C2CCCCC2)cc1` (configuration not stated)?
Efflux pump inh: 0; V-ATPase pHluor: -5; AI-2 QS mod: 7; ATG4B inhibitor: 16; SUMO Mot1 rescue: 10

How did Cc1cc2c(cc(C(=O)N3CCC(C(=O)N4CCCC4)CC3)n2Cc2c(F)cccc2Cl)o1 do in these assays?
Efflux pump inh: 0; V-ATPase pHluor: 10*; AI-2 QS mod: 35; ATG4B inhibitor: 12; SUMO Mot1 rescue: 12; VATPase regulator: 2

What do the screens show for `OCC[C@@H]1C[C@@H](O)[C@H](O)[C@]2(CCCCO2)O1`?
V-ATPase pHluor: -3; AI-2 QS mod: 21; ATG4B inhibitor: 5; SUMO Mot1 rescue: -6

How did CCc1nnc(NC(=O)CSCc2cc(=O)n3nc(C)sc3n2)s1 do in these assays?
Efflux pump inh: 0; V-ATPase pHluor: 4; AI-2 QS mod: 19; ATG4B inhibitor: -7; SUMO Mot1 rescue: -15

Results for COCCn1c(SCC(=O)OC(C)C)nnc1-c1ccccc1 ?
Efflux pump inh: 0; V-ATPase pHluor: 9.9*; AI-2 QS mod: 10; ATG4B inhibitor: 1; SUMO Mot1 rescue: -7; VATPase regulator: 0

How did CC(=O)OC(C(=O)N1CCN(c2ccccc2F)CC1)c1ccccc1 (configuration not stated) do in these assays?
Efflux pump inh: 0; V-ATPase pHluor: 12*; AI-2 QS mod: 14; ATG4B inhibitor: -7; SUMO Mot1 rescue: -9; VATPase regulator: 1

How did Cc1cc(C(=O)NC2CCCc3c2cnn3-c2cccc(C)c2C)n(C)n1 (configuration not stated) do in these assays?
Efflux pump inh: 0; V-ATPase pHluor: 4; AI-2 QS mod: 12; ATG4B inhibitor: 17; SUMO Mot1 rescue: -23

Results for COc1ccc(NS(=O)(=O)CC(C)C)c(OC)c1 ?
Efflux pump inh: 0; V-ATPase pHluor: 11*; AI-2 QS mod: 17; ATG4B inhibitor: 1; SUMO Mot1 rescue: 20; VATPase regulator: 0

What do the screens show for `CC(Sc1n[nH]c(N)n1)C(=O)NC1CCCCC1C` (configuration not stated)?
Efflux pump inh: 0; V-ATPase pHluor: 1; AI-2 QS mod: 7; ATG4B inhibitor: 18; SUMO Mot1 rescue: -14

Results for Cc1onc(-c2ccccc2)c1C(=O)OCC(=O)N(C)c1c(N)n(Cc2ccccc2)c(=O)[nH]c1=O ?
Efflux pump inh: 0; V-ATPase pHluor: 3; AI-2 QS mod: 0; ATG4B inhibitor: 6; SUMO Mot1 rescue: 3

How did CN1CCN(NC(=O)Nc2ccc([N+](=O)[O-])cc2)CC1 do in these assays?
Efflux pump inh: 0; V-ATPase pHluor: -1; AI-2 QS mod: 5; ATG4B inhibitor: -5; SUMO Mot1 rescue: -18

Results for Cc1noc(C)c1C(=O)OCC(=O)Nc1ncc(Cl)c(C)c1Cl ?
Efflux pump inh: 0; V-ATPase pHluor: 11*; ATG4B inhibitor: 0; SUMO Mot1 rescue: 120; VATPase regulator: 1

How did CC1=CC(C)(C)N(C(=O)CN2C(=O)CCC2=O)c2ccccc21 do in these assays?
Efflux pump inh: 0; V-ATPase pHluor: 2; AI-2 QS mod: -4; ATG4B inhibitor: 1; SUMO Mot1 rescue: -16

Results for N=C1/C(=C/c2cccn2Cc2ccc(F)cc2)C(=O)N=C2SC=CN12 ?
Efflux pump inh: 0; V-ATPase pHluor: 11*; AI-2 QS mod: 3; ATG4B inhibitor: -3; SUMO Mot1 rescue: -7; VATPase regulator: -1

What do the screens show for `Cc1cc(C)n2nc(SCc3nnc(-c4ccccc4Br)o3)nc2n1`?
Efflux pump inh: 0; V-ATPase pHluor: -2; AI-2 QS mod: 64; ATG4B inhibitor: -3; SUMO Mot1 rescue: -4

How did Cc1ccc(/C=C/C(=O)c2ccc(N3CCOCC3)cc2)s1 do in these assays?
Efflux pump inh: 0; V-ATPase pHluor: 10*; AI-2 QS mod: 6; ATG4B inhibitor: -11; SUMO Mot1 rescue: -14; VATPase regulator: -1
